In PubChem BioAssay (Tox21):
Records with an inconclusive call do not appear. Activity calls are given as the source filed them. Unless noted, the call rests on the fitted dose curve; in most records, active means well fitted curve in the direction sought with a large enough effect in the repeat runs; inconclusive means weak or mixed curves; inactive means no such curve, though single readings can be large; an effect the other way counts as inactive or inconclusive.

Columns and labels:
[1] = qHTS assay for small molecules that induce genotoxicity in human embryonic kidney cells expressing luciferase-tagged ATAD5 (AID 651632); further: nearly all actives have a fitted effect of over 15% in size
In short: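 Reporter cells (HEK293T) express luciferase-tagged ATAD5, a protein that accumulates after DNA damage. Treat 16 hr at 37C/5% CO2, add Amplite, wait 30 min at RT, and read luminescence.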

[2] = qHTS assay for small molecule agonists of the p53 signaling pathway - cell viability (AID 651633; calls by dose curve;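 further: p53RE-bla HCT reporter cells with a stable beta-lactamase p53 reporter; series mostly up to about 83 µM; nearly all actives have a fitted effect of over 30% in size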)
In short: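 p53RE-bla cells were treated with compound for 16 hours at 37 C. Cytotoxicity was then measured as CellTiter-Glo luminescence after 30 min at room temperature.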

[3] = qHTS assay for small molecules that induce genotoxicity in human embryonic kidney cells expressing luciferase-tagged ATAD5 - cell viability (AID 651634; calls by dose curve; further: nearly all actives have a fitted effect of over 25% in size)
In short: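 Seeding of 2,000 HEK293T ATAD5-luciferase cells per well preceded pin-tool compound transfer. Plates sat 15.5 hr at 37C under 5% CO2, then fluorescence was read after 30 min with CellTiter-Fluor.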

[4] = qHTS assay for small molecule disruptors of the mitochondrial membrane potential - cell viability (AID 720634; calls by dose curve;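 further: human HepG2 liver cancer cells; series mostly up to about 83 µM; nearly all actives have a fitted effect of over 20% in size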)
In short: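 Measuring cytotoxicity alongside mitochondrial potential, the screen quantified ATP by luminescence in HepG2 cells after 1 hr compound incubation and a 30 min room-temperature CellTiter-Glo step.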

[5] = qHTS assay for small molecule disruptors of the mitochondrial membrane potential (AID 720635); further: potency means the concentration at half of the fitted maximal effect
In short: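 HepG2 cells exposed to compound 1 hr at 37C, then Mito-MPS dye 30 min. Ratio read of aggregate (540/590 nm) versus monomer (490/535 nm) fluorescence.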

[6] = qHTS assay to test for compound auto fluorescence at 590 nm (red) in HepG2 cells (AID 720674)
In short: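 HepG2 cells, 2,000 per well in MEM with 10% FBS, attached overnight at 37 C, then got 23 nL compound or DMSO. After 1 hr at 37 C, 5% CO2, red fluorescence was read at 540/590 nm against Rose Bengal sodium as reference.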

[7] = qHTS assay to test for compound auto fluorescence at 535 nm (green) in HepG2 cells (AID 720675)
[8] = qHTS assay to test for compound auto fluorescence at 460 nm (blue) in HEK293 cells (AID 720678)
In short: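 Blue read-out at excitation 405 nm and emission 460 nm follows overnight compound exposure of HEK293 cells at 37C in 5% CO2. Activity is given as auto fluorescence equivalency to triamterene.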

[9] = qHTS assay to test for compound auto fluorescence at 590 nm (red) in HEK293 cells (AID 720679)
In short: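 Red channel, Ex/Em 540/590nm; signal expressed as equivalency to Rose Bengal sodium. HEK293, 2,000 cells/well, 10% dialyzed FBS; 23 nL compound pinned after 4-5 hr attachment; overnight 37C/5% CO2 before reading.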

[10] = qHTS assay to test for compound auto fluorescence at 535 nm (green) in HEK293 cells (AID 720680)
[11] = qHTS assay to test for compound auto fluorescence at 460 nm (blue) in HEK293 cell free culture (AID 720681)
In short: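 Compounds were added to cell-free DMEM with 10% FBS and fluorescence read directly. The blue channel used 405 nm excitation and 460 nm emission, with triamterene as the reference fluorophore.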

[12] = qHTS assay to test for compound auto fluorescence at 535 nm (green) in HEK293 cell free culture (AID 720682)
In short: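 Steps: dispense DMEM/10% FBS into empty wells; pin in compound or DMSO; measure fluorescence at 485/535 nm. Values are fluorescein equivalents.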

[13] = qHTS assay to test for compound auto fluorescence at 590 nm (red) in HEK293 cell free culture (AID 720683)
In short: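 Cell-free wells of DMEM with 10% FBS received compound, and intrinsic fluorescence was read at excitation/emission 540/590 nm. Values expressed as equivalence to Rose Bengal sodium.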

[14] = qHTS assay to test for compound auto fluorescence at 590 nm (red) in HepG2 cell free culture (AID 720684)
In short: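 Compounds are added to culture medium (MEM, 10% FBS) lacking cells, then fluorescence is read at excitation 540 nm, emission 590 nm, with Rose Bengal sodium as the equivalency standard.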

[15] = qHTS assay to test for compound auto fluorescence at 460 nm (blue) in HepG2 cell free culture (AID 720685)
In short: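 Compound (23 nL) or DMSO pinned into cell-free MEM with 10% FBS; blue fluorescence read at 405/460 nm excitation/emission, expressed as auto-fluorescence equivalency to triamterene.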

[16] = qHTS assay to test for compound auto fluorescence at 535 nm (green) in HepG2 cell free culture (AID 720686)
[17] = qHTS assay to test for compound auto fluorescence at 460 nm (blue) in HepG2 cells (AID 720687)
In short: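 HepG2 cells in MEM with 10% FBS, attached overnight at 37 C, were exposed to compound or DMSO for 1 hr at 37 C, 5% CO2. Blue fluorescence was read at 405/460 nm, with triamterene as reference fluorophore.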

[18] = qHTS assay for small molecule agonists of the p53 signaling pathway (AID 651631; calls by dose curve; further: nearly all actives have a fitted effect of over 15% in size; further: potency means the concentration at half of the fitted maximal effect)
In short: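 HCT-116 p53RE-bla reporter line, 16 h compound treatment at 37 °C, then fluorescence after 2 h with B/G FRET substrate.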

[19] = target: Glucocorticoid receptor (Homo sapiens) (UniProt P04150); experiment: qHTS assay to identify small molecule agonists of the glucocorticoid receptor (GR) signaling pathway (AID 720691; active means well fitted activation curve with a large enough effect in the signal ratio in the repeat runs, not every such curve was filed as active; the % refers to the signal ratio)
Sequence of Glucocorticoid receptor (Homo sapiens) (P04150 whole entry, looked up): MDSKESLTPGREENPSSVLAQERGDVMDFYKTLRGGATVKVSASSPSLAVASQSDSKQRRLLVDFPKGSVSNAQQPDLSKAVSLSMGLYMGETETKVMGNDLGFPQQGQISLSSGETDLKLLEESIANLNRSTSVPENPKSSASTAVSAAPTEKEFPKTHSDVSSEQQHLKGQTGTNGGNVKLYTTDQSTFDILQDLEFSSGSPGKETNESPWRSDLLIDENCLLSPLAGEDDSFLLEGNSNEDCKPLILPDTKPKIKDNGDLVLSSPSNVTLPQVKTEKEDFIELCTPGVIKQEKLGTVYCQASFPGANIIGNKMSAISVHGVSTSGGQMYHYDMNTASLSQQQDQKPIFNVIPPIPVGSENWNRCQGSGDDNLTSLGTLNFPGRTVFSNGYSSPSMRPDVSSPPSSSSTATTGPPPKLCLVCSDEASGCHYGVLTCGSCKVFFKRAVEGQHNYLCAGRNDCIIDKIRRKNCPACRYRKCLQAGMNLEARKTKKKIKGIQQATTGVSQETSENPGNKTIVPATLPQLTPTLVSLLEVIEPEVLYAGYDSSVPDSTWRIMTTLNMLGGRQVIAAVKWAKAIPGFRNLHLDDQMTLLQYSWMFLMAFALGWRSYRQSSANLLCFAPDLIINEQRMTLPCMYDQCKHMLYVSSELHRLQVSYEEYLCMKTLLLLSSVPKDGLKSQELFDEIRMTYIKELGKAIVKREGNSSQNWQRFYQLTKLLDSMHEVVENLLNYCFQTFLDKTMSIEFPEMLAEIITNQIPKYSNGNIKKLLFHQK
In short: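 Reporter read-out: fluorescence intensity following 2 h room-temperature LiveBLAzer B/G FRET substrate loading. Prior step: GR-bla HeLa cells held 4 h, then treated 18 h at 37 C.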
On the % scale 0 is the no-effect control and ±100 the full control effect.

Cl/C=C\Cl
inactive: Potency [1] | Potency [2] | Potency [3] | Potency [4] | Potency [5] | outcome [6] | outcome [7] | outcome [8] | outcome [9] | outcome [10] | outcome [11] | outcome [12] | outcome [13] | outcome [14] | outcome [15] | outcome [16] | outcome [17]

Brc1ccccc1
inactive: Potency [18] | Potency [2] | Potency [3] | Potency [4] | Potency [5] | outcome [6] | outcome [7] | outcome [8] | outcome [9] | outcome [10] | outcome [11] | outcome [12] | outcome [13] | outcome [14] | outcome [15] | outcome [16] | outcome [19]

CCCCN(N=O)C(=N)N[N+](=O)[O-]
active: Potency [18] 62.4 µM
inactive: Potency [2] | Potency [3] | Potency [4] | Potency [5] | outcome [6] | outcome [7] | outcome [8] | outcome [9] | outcome [10] | outcome [12] | outcome [13] | outcome [14] | outcome [15] | outcome [16] | outcome [17] | outcome [19]

COP(=S)(OC)Oc1ccc([N+](=O)[O-])cc1Cl
active: Potency [5] 24.3 µM
inactive: Potency [18] | Potency [1] | Potency [2] | outcome [6] | outcome [7] | outcome [8] | outcome [9] | outcome [10] | outcome [12] | outcome [13] | outcome [14] | outcome [15] | outcome [16] | outcome [17]

CO[C@@H]1[C@H](OC(=O)NC(=O)CCl)CC[C@]2(CO2)[C@H]1[C@@]1(C)O[C@@H]1CC=C(C)C
active: Potency [18] 18.8 µM
inactive: Potency [2] | Potency [4] | Potency [5] | fluorescence, % of fluorescein control [7] -0.0271% [at 18.6 µM] | fluorescence, % of triamterene [8] 0.0741% [at 18.6 µM] | fluorescence, % of fluorescent control [9] 0.143% [at 18.6 µM] | fluorescence, % of fluorescein [10] -0.127% [at 18.6 µM] | fluorescence, % of fluorescent control [11] -0.0636% [at 18.6 µM] | activity change [12] 0.201% [at 18.6 µM] | fluorescence, % of fluorescent control [13] -0.369% [at 18.6 µM] | fluorescence, % of Rose Bengal [14] -0.153% [at 18.6 µM] | fluorescence, % of fluorescent control [15] -0.133% [at 18.6 µM] | fluorescence, % of fluorescein control [16] -0.0091% [at 18.6 µM] | fluorescence, % of fluorescent control [17] 0.154% [at 18.6 µM] | outcome [19]

O=C1C(Cl)C(CCl)CN1c1cccc(C(F)(F)F)c1 (stereo not given)
inactive: Potency [18] | Potency [1] | Potency [2] | Potency [3] | outcome [7] | outcome [8] | outcome [9] | outcome [10] | outcome [11] | outcome [12] | outcome [13] | outcome [14] | outcome [15] | outcome [16] | outcome [17]

[O-][Cl+]O
inactive: Potency [18] | Potency [2] | Potency [3] | Potency [4] | Potency [5] | outcome [6] | outcome [7] | outcome [8] | outcome [9] | outcome [10] | outcome [11] | outcome [12] | outcome [13] | outcome [14] | outcome [15] | outcome [16] | outcome [17] | outcome [19]

ClCc1ccccc1
inactive: Potency [18] | Potency [2] | Potency [3] | Potency [4] | Potency [5] | outcome [6] | outcome [7] | outcome [8] | outcome [9] | outcome [12] | outcome [13] | outcome [14] | outcome [15] | outcome [16] | outcome [17]
